The results in this text go back to PubChem BioAssay (EPA / NIEHS).

For orientation: AC50 means the concentration giving half of the maximal activity seen.

The source made the active and inactive calls. How the source made its calls: active means hit-call score of the fitted dose curve at least 0.9, where 1 is the maximum; inactive means score below 0.9. Peptide text beside a SMILES is read from it.

This assay is described as follows: CCTE_Shafer_MEA_acute_firing_rate_mean: CCTE's Neural Acute Assay for Mean Firing Rate, Shafer Lab (AID 2284009). The procedure:
CCTE_Shafer_MEA_acute assay is conducted using Axion Biosystems 48 well microelectrode array (MEA) plates and Maestro recording system. Each well of the MEA plate contains a grid of 16 microelectrodes embedded in the culture surface. Electrically active cells, such as neurons, can be cultured over the electrodes, and electrical activity in these cells can be recorded extracellularly. The spontaneous firing of neurons is captured from each electrode on a microsecond timescale providing both temporally and spatially precise data. […] The CCTE_Shafer_MEA_acute assay uses primary cultures of rat cortical neurons. As these cultures mature over time, neural networks develop functional activity and form cohesive networks in which electrical activity can be highly coordinated. Baseline 40-minute recordings are made on days post-plating 13 or 15, followed by a secondary 40-minute recording after chemical exposure.CCTE_Shafer_MEA_acute_firing_rate_mean is a component of the CCTE_Shafer_MEA_acute assay. It measures the frequency number of spikes (action potential firings) as the total number of spikes divided by the length of the recording in a microelectrode array (MEA) using Axion Biosystems Maestro 768 channel amplifier with the AxIS adaptive spike detector. The firing rate is divided by the number of electrodes to report a well-mean value. The recordings before and after chemical treatment are used to calculate a percent change in the mean firing rate in each well.Data from the assay component CCTE_Shafer_MEA_acute_firing_rate_mean was analyzed into 1 assay endpoint. This assay endpoint, CCTE_Shafer_MEA_acute_firing_rate_mean, was analyzed in the negative analysis fitting direction relative to DMSO as the negative control and baseline of activity. Using a type of functional reporter, gain or loss-of-signal activity can be used to understand electrical activity.
Spontaneous activity in the cortical cultures was recorded using an Axion Biosystems Maestro 768 channel amplifier and Axion Integrated Studios (AxIS) v1.8 (or later) software. The amplifier recorded from all channels simultaneously (gain = 1200 x; sampling rate = 12.5 kHz/channel): raw signals were filtered with a Butterworth band-pass filter (300-5000 Hz), which filters out slower local field potentials leaving only fast potentials, i.e., "spikes", arising from extracellular currents associated with action potentials (Pine 2006; Wheeler and Nam 2011). On-line spike detection of filtered signals was conducted with the AxIS adaptive spike detector, using a threshold of 8x the root mean squared (rms) noise on each channel. Any electrodes with rms noise levels greater than 5 uV were grounded (e.g., no data were recorded). Once grounded, an electrode was grounded for the duration of the experiment. All recordings were conducted at 37 C. Wells were deemed usable if on the day of the exposure >/= 10 electrodes were active (defined as >/= 5 spikes/min). On DIV 13 or 15, a minimum of three wells from one cortical culture preparation were treated with each compound (0.03-40 uM). Prior to recording baseline activity, each mwMEA plate was placed in the Maestro at 37 C and allowed to sit for 20 min while firing rates stabilized. Baseline activity (40 min) was recorded before the addition of each compound. An additional 40 min of spontaneous activity was recorded in the presence of each compound. Changes in network parameters relative to baseline were assessed following compound treatment.
With `CC(C)C(=O)OCCc1ccccc1`, the result was inactive.
On to `Nc1nc(N)nc(-c2ccccc2)n1`, for which the call was inactive.
Still for that read-out and setting: in the case of `CC1(C)CC(O)CC(C)(C)N1[O]` it was “inactive”.
The same measure, in the same setting: in the case of `CCCCCCCCCCCC(=O)N(C)CC(=O)O` it was “inactive”; in that of `CC/C=C\CCOC(=O)c1ccccc1O`, “inactive”.
On the same count and under the same terms, for `CC(CCC(=O)O)(c1ccc(O)cc1)c1ccc(O)cc1` the value was “inactive”.
In the case of `c1ccc(Nc2cccc3ccccc23)cc1`, the AC50 is 979 nM (active).
Regarding `CCCC(C)C(=O)OCC` (stereo not drawn), the outcome was inactive.
As for `Oc1ccccc1Cc1ccccc1O`, the AC50 was 207 nM (active).
As for `Cc1c(C(=O)c2c[nH]n(C)c2=O)ccc(S(C)(=O)=O)c1C1=NOCC1`, the outcome was inactive.
The same measure, in the same setting: for `COC(=O)[C@H](Cc1ccccc1)NC(=O)[C@@H](N)CC(=O)O` (H-Asp-Phe-OMe) the value was “inactive”.
For the compound `Nc1cccc(N)n1`, the concentration at half-maximal activity (AC50) was 3.19 nM (active).
With `C1CNCCN1`, the outcome was inactive.
